High-throughput results deposited in PubChem BioAssay by Broad Institute.
A selection: hits, their analogues and other compounds. The true share with any hit is near 6.8%.
Pf Dd2 inh: P. falciparum Dd2 growth inhibitors, primary screen, SYBR Green fluorescence, single dose replicates; 72 h; hits give low values; activity change, % at 10 µM; 94,000 compounds, 2.3% hits; AID 1159554, 2015; in the data active = activity change below about -80%; inconclusive = no clear call, values can overlap the other calls
T cruzi growth-1: T. cruzi intracellular proliferation inhibitors, primary screen, cell-based, beta-gal Tulahuen parasites, NIH3T3 host, luminescence; T. cruzi beta-gal in NIH3T3, GalScreen luminescence, 90 h; inhibition, % at 8.34 µM; 77,000 compounds, 5.9% hits;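 active = mean inhibition above about 93%, with at least 55% of replicates each passing it, limit read from the data, passing the limit was not always enough; inconclusive = only one of those two conditions holds; inactive = neither condition holds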
C diff HTS: C. difficile growth inhibitors, primary screen, HTS | growth activity, negative = inhibition, % at 16 µg/mL (by protocol) | 86,000 compounds, 0.25% hits | Clostridium difficile clinical isolate growth, OD600, 24 h; hits give low values;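 active = mean growth activity at or below -80% and every replicate also at or below -80%; inconclusive = mean at or below -80% but some replicate above -80%; inactive = mean growth activity above -80%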;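 also: 0% = DMSO wells and -100% = levofloxacin 16 µg/mL wells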
T cruzi growth-2: T. cruzi intracellular proliferation inhibitors, confirmation, cell-based, NIH3T3 host, beta-gal parasite, luminescence, cherry-pick; T. cruzi beta-gal in NIH3T3, GalScreen luminescence, 90 h; 5,600 compounds, 72% hits; inhibition, % at 8.35 µM; shares compounds with T cruzi growth-1; AID 651739, 2012;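 active = mean replicate inhibition above about 95% and at least 55% of replicates individually reaching it, limit read from the data; inconclusive = only one of the two criteria is met; inactive = neither criterion is met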
T cruzi growth-3: inhibitors of intracellular T. cruzi replication, confirmation, NIH3T3 host cells, beta-gal parasites, cherry-pick, set 2 | T. cruzi beta-gal in NIH3T3, GalScreen luminescence, 90 h | inhibition, % at 2.09 µM | shares compounds with T cruzi growth-1 | AID 651740, 2012 | 5,600 compounds, 21% hits;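 active = mean inhibition above about 95%, with at least 55% of replicates also reaching it, limit read from the data; inconclusive = meets just one of the two conditions; inactive = meets neither condition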;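 also: plate controls were neutral control median for no effect and positive control median for full effect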
NIH3T3 tox: cytotoxicity in mouse NIH/3T3 fibroblasts, confirmation, cytotoxicity control for T. cruzi proliferation inhibitor project, cell-based, cherry-pick, single point; 5,600 compounds, 14% hits; shares compounds with T cruzi growth-1; cytotoxicity (signal decrease), % at 8.35 µM; NIH/3T3 viability, CellTiter-Glo ATP luminescence, 90 h;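 active = mean signal decrease across replicates above about 35% based on untreated-well scatter, with enough replicates individually passing, limit read from the data; inconclusive = no rule stated though some were filed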;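 also: 0% = median of neutral control wells and 100% = median of positive control wells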
3T3 cytotox 2: NIH/3T3 fibroblast cytotoxicity, confirmation, cytotoxicity control, cell-based, cherry-pick, single point, set 2 | inhibition, % at 24.9 µM | shares compounds with T cruzi growth-1 | NIH/3T3 viability, CellTiter-Glo ATP luminescence, 90 h | 5,600 compounds, 56% hits;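 active = mean loss of cell viability signal at or above a set limit, and enough replicates individually reaching it; inconclusive = meets only the mean limit or only the replicate share; inactive = meets neither condition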;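 also: 0% = median of neutral control wells and 100% = median of positive control wells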
Active calls of the source: *; u = inconclusive; x = no result shown.

SMILES	Pf Dd2 inh	T cruzi growth-1	C diff HTS	T cruzi growth-2	T cruzi growth-3	NIH3T3 tox	3T3 cytotox 2
C/C=C/c1ccc2c(c1)O[C@@H](CN(C)C(=O)c1ccccn1)[C@@H](C)CN([C@@H](C)CO)S2(=O)=O	8.3	5.5	4.8	x	x	x	x
COc1ccc(C#Cc2ccc([C@@H]3[C@H](CO)N4CCCCN(Cc5ccncc5)C[C@@H]34)cc2)cc1	-76.2	48.2	-2.3	x	x	x	x
COc1ccccc1S(=O)(=O)N(C)C[C@@H]1Oc2ncc(-c3ccc(C)cc3)cc2C(=O)N([C@@H](C)CO)C[C@H]1C	-11.3	101.5*	7.4	102.1*	65.4	28.3	55.3*
CC(C)C#Cc1ccc2c(c1)O[C@H](CN(C)C(=O)c1cccnc1)[C@@H](C)CN([C@@H](C)CO)S2(=O)=O	-4.4	73.3	-8.1	x	x	x	x
O=C(C[C@H]1CC[C@@H](NC(=O)C2CCC2)[C@@H](CO)O1)NCc1ccccc1Cl	3.8	-27.9	-2.6	x	x	x	x
Cn1cnc(S(=O)(=O)N2CCCCN3[C@H](CO)[C@H](c4ccc(-c5ccccc5)cc4)[C@H]3C2)c1	16.9	u	-12.2	25.8	9.0	3.4	30.0*
Cc1noc(C)c1S(=O)(=O)N(C)C[C@@H]1OCCCC[C@@H](C)Oc2ccc(NC(=O)Nc3ccccc3)cc2C(=O)N([C@@H](C)CO)C[C@@H]1C	-42.5	x	22.2	x	x	x	x
C[C@@H]1CN([C@H](C)CO)C(=O)c2cc(NC(=O)C3CCCCC3)ccc2O[C@@H](C)CCCCO[C@H]1CN(C)S(=O)(=O)c1ccc(Cl)cc1	-82.8*	101.9*	-5.6	106.0*	62.3	17.1	70.4*
C[C@@H]1CN([C@@H](C)CO)C(=O)c2cc(-c3ccc(C#N)cc3)cnc2O[C@H]1CN(C)C(=O)Nc1ccc(C(F)(F)F)cc1	8.8	x	-0.5	x	x	x	x
CCCC#Cc1ccc2c(c1)O[C@@H](CN(C)C(=O)CN(C)C)[C@H](C)CN([C@@H](C)CO)S2(=O)=O	-45.4	x	-1.1	x	x	x	x
C[C@@H]1CN([C@@H](C)CO)S(=O)(=O)c2ccc(C3=CCCCC3)cc2O[C@@H]1CN(C)S(C)(=O)=O	56.7	59.3	-8.6	x	x	x	x
CC(C)C#Cc1ccc([C@H]2[C@@H](C#N)N(C(=O)c3ccccn3)[C@H]2CO)cc1	-41.9	u	4.3	99.8*	103.1*	9.1	12.4
C[C@@H]1CN([C@H](C)CO)C(=O)c2cc(C#CCC3CCCC3)cnc2O[C@H]1CN(C)C(=O)CC1CC1	-52.1	u	15.5	96.4*	22.8	19.3	83.0*
C/C=C/c1ccccc1[C@@H]1[C@@H](CO)N(c2ncc(CC)s2)[C@H]1C#N	-9.7	x	0.9	x	x	x	x
C/C=C/c1ccc2c(c1)O[C@@H](CN(C)S(=O)(=O)c1ccccc1OC)[C@@H](C)CN([C@@H](C)CO)S2(=O)=O	-46.7	67.4	1.1	x	x	x	x
CC=Cc1ccc2n(c1=O)C[C@@H]1[C@@H](CO)[C@H](C(=O)Nc3ccc(-c4ccccc4)cc3)N(CCC)[C@H]21 (mixture of isomers)	-37.7	103.0*	9.2	99.5*	67.9	7.4	105.6*
COc1ccccc1-c1ccc([C@@H]2[C@@H](C#N)N(C(=O)C3CCC3)[C@@H]2CO)cc1	11.4	98.4*	-0.7	83.1	18.5	-2.7	1.1
CCCN(C)C[C@@H]1OCCCC[C@H](C)Oc2ccc(NC(=O)Nc3ccc(F)cc3)cc2C(=O)N([C@@H](C)CO)C[C@@H]1C	-63.2	95.3*	12.3	99.2*	82.6	10.2	15.5
CC(C)NC(=O)N1C[C@H]2[C@@H](c3ccccc31)[C@@H](CO)N2C(=O)Nc1ccccc1	17.5	30.1	7.0	x	x	x	x
COc1cccc(CN2CC3(CCN(CC4CCOCC4)CC3)c3c([nH]c4cc(OC)ccc34)[C@@H]2CO)c1	-16.9	x	4.5	x	x	x	x
CCCN1C[C@H](C)[C@H](OC)CN(C)C(=O)c2cc(NC(=O)c3ccccc3)ccc2OC[C@H]1C	-7.8	21.2	1.7	x	x	x	x
C[C@H](O)C#Cc1ccc2c(c1)O[C@@H](CN(C)Cc1ccncc1)[C@@H](C)CN([C@H](C)CO)S2(=O)=O	2.1	89.9	-1.1	x	x	x	x
C[C@H](CO)N1C[C@H](C)[C@H](CN(C)C(=O)CC2CC2)Oc2ncc(C#CCC3CCCC3)cc2C1=O	-8.0	94.9	15.3	x	x	x	x
COc1ccc(S(=O)(=O)N(C)C[C@H]2Oc3cc(C#CC4CC4)ccc3S(=O)(=O)N([C@@H](C)CO)C[C@H]2C)cc1	-60.5	109.8*	1.4	109.4*	u	-7.7	57.3*
COCC(=O)N1[C@H](CO)[C@H](c2ccc(C#CCC3CCCC3)cc2)[C@@H]1C#N	-27.6	88.9	2.2	x	x	x	x
SMILES	Pf Dd2 inh	T cruzi growth-1	C diff HTS	T cruzi growth-2	T cruzi growth-3	NIH3T3 tox	3T3 cytotox 2
C[C@@H]1CCCCO[C@H](CN(C)C(=O)C2CCCCC2)[C@H](C)CN([C@@H](C)CO)C(=O)c2cc(NC(=O)Nc3ccc(C(F)(F)F)cc3)ccc2O1	-59.1	118.0*	13.2	98.0*	117.7*	-18.4	-1.9
COc1cccc(NC(=O)Nc2ccc3c(c2)C(=O)N(C)[C@H]2CC[C@@H](CC(=O)NCCc4ccccc4)O[C@@H]2CO3)c1	x	19.8	-0.6	x	x	x	x
C[C@H](CO)N1C[C@H](C)[C@@H](CN(C)C(=O)Nc2ccc(F)cc2)Oc2ccc(NS(=O)(=O)c3ccccc3)cc2C1=O	-0.5	5.4	-4.4	x	x	x	x
C[C@H]1CN([C@@H](C)CO)C(=O)Cc2cc(NC(=O)Nc3ccc(C(F)(F)F)cc3)ccc2O[C@@H]1CN(C)C(=O)Nc1ccc(F)cc1	-74.0	3.6	-2.0	x	x	x	x
CNC(=O)C[C@@H]1CC[C@@H]2[C@H](COc3ccc(NC(=O)NC(C)C)cc3C(=O)N2C)O1	10.0	1.5	-2.1	x	x	x	x
CCN(C[C@H]1[C@H](c2ccc(-c3ccccc3)cc2)[C@H](CO)N1C(C)=O)C(C)=O	2.6	105.6*	3.8	-22.7	-67.5	-2.4	-2.4
COc1ccc(NC(=O)Nc2ccc3c(c2)C(=O)N([C@@H](C)CO)C[C@H](C)[C@H](CN(C)Cc2ccccc2)OCCCC[C@H](C)O3)cc1	-53.0	90.1	-0.2	x	x	x	x
N#C[C@H]1[C@H](c2ccccc2-c2ccccc2F)[C@H](CO)N1C(=O)C1CCOCC1	-73.1	x	-3.8	x	x	x	x
